AmpC inh detg – AmpC beta-lactamase inhibition with detergent present; P00811; AmpC hydrolysis of nitrocefin, absorbance 480 nm, 0.01% Triton; Potency, µM (doses to about 114 µM), inactives show top-dose activity change, negative = inhibition, most hits filed as inhibitors; 370,000 compounds, 0.041% hits; AID 485294;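 note: potency is the fitted concentration of half-maximal effect; 0% = no-compound wells and -100% = no-enzyme wells; nearly all actives have a fitted effect of over 25% in size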
Target sequence (P00811 whole entry, looked up): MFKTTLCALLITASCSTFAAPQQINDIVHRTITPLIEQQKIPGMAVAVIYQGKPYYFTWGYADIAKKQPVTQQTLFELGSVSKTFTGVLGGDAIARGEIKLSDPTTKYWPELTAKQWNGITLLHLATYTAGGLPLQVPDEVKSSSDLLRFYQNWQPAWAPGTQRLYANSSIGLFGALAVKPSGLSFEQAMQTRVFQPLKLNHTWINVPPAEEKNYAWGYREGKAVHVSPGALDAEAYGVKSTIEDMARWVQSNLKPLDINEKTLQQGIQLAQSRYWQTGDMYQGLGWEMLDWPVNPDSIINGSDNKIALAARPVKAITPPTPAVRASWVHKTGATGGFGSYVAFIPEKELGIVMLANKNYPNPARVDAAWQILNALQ
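AmpC (5.3 nM in the dispensed reagent) in 20 mM phosphate pH 7.0 with 0.01% (detergent screen) or 0.0001% Triton X-100 was preincubated with compounds for 15 min at room temperature. Nitrocefin was then added from an 800 uM solution, and hydrolysis was followed at 480 nm.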
AmpC no deterg – AmpC beta-lactamase inhibition without detergent | AmpC nitrocefin hydrolysis, absorbance 480 nm, 0.0001% Triton | AID 485341 | 330,000 compounds, 0.52% hits | Potency, µM (highest dose often 57.1 µM), for the others: at the highest dose activity change, negative = inhibition, usual class: inhibitors | P00811;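 note: potency is the fitted concentration of half-maximal effect; plate controls were no compound for no effect and no enzyme for full effect; nearly all actives have a fitted effect of over 20% in size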
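20 mM phosphate pH 7.0 + 0.01% (detergent screen) or 0.0001% Triton X-100; 5.3 nM AmpC reagent; cpd preinc 15 min RT; nitrocefin (800 uM stock) to start; A480 q20 s × 4 min; Activity was normalised to no-enzyme and no-compound control wells.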
NS1 function inh – inhibitors of influenza NS1 protein function; Potency, µM (top dose mostly 46.1 µM), for the others: at the top dose activity, positive = more growth; 270,000 compounds, 0.4% hits; AID 2326; calls by dose curve; note: potency is the fitted concentration of half-maximal effect; actives are rising curves; nearly all actives have a fitted effect of over 50% in size
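Compounds were scored for reversing the slow growth caused by influenza A NS1 in S. cerevisiae, measured by optical density at 600 nm. Assay medium contained 2% galactose at pH 6.0; NS1-free yeast of the same strain were the positive control.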
Shiga inhibitor – Shiga toxin inhibition; AID 2315; Vero cells, Shiga toxin protein synthesis inhibition reporter; inhibition, % at 38.7 µM; 290,000 compounds, 9.2% hits; in the data active = inhibition mostly above about 28%, no sharp cut-off; inactive = mostly below about 43%; note: 0% is about no effect
Cycloheximide cs – counter-screen hit for Shiga toxin inhibitors, cycloheximide | cell reporter, cycloheximide protein synthesis inhibition counterscreen | max response, % | 300,000 compounds, 12% hits | AID 2314; in the data active = max response mostly above about 13%, no sharp cut-off; inactive = mostly below about 14%; note: read at 38.3 µM for the half of the compounds with a filed dose; 0% is about no effect
The depositor's hits bear a star; u = inconclusive; x = no result shown; + = active, no number; [ ] = remark or other dose. Many of the other results were omitted from the sample, so hits are more common in it than they were. Unless noted, calls come from the whole dose curve; as a rule, active = well fitted curve in the direction sought with a large enough effect; inconclusive = small, poorly fitted or top-dose-only effect, or another doubt; inactive = no such curve, though single readings can be large; an effect the other way counts as inactive or inconclusive.

SMILES | AmpC inh detg | AmpC no deterg | NS1 function inh | Shiga inhibitor | Cycloheximide cs
O=C(COC(=O)C12CC3CC(CC(C3)C1)C2)Nc1nccs1 | 8% | -22% | -6% | -1 | 7
Cc1ccc(NC(=O)c2sc3nc(-c4ccc(F)cc4)cn3c2C)c(C)c1 | 15% | x | x | x | x
CCOC(=O)Cn1nc(-c2ccccc2)ccc1=O | -6% | -1% | -8% | 4 | 14
O=C(c1ccco1)N1CCN(Cc2ccc(F)cc2)CC1 | 2% | -31% | 3% | -6 | -1
Cc1ccc2nc(NCc3ccccc3)c(C=O)c(=O)n2c1 | -4% | -11% | -5% | -10 | -1
Cc1ccc(C(=O)CNc2cccc(Cl)c2)cc1 | u | -16% | -16% | 30 | 30
COc1cc(OC)c(NC(=O)CSc2nccn2C)cc1Cl | 2% | x | x | x | x
COc1ccc(OCC(=O)N2CCCC(CO)(CCOc3ccccc3)C2)cc1 (stereo unspecified) | 0% | 79% | -10% | -6 | 0
CC(=O)c1cccc(NC(=O)NC2CCCCCCC2)c1 | u | -41% | -16% | 50 | 36*
C=C1CC(C(=O)N/N=C/c2ccccc2)C1 | u | -30% | -9% | 41* | 40*
Cc1ccc2c(c1)C(=NC1CCCCC1)c1cc3ccccc3nc1-2 | -8% | -26% | -8% | 41* | 51*
Cc1ccccc1CNC(=O)Cc1ccc(NC(=O)N2CCCCc3ccccc32)cc1 | -3% | x | x | x | x
S=C(NCCc1ccccc1)N/N=C/C1CCCCC1 | -15% | -29% | x | 19 | 15*
CC(=O)Nc1ccc(OCC=C(Cl)Cl)cc1 | -3% | -18% | -12% | 25* | 11*
Cc1ccc(C(=O)O)cc1NC(=S)NC(=O)c1ccc(-c2ccccc2)cc1 | 6% | -15% | 7% | 57* | 31*
COC(=O)CNc1c(-c2ccccc2)nc2ccc(Br)cn12 | -3% | -11% | -55% | 50* | 42*
O=C(CSc1nc2ccccc2c(=O)[nH]1)Nc1ccc(Br)cc1 | 1% | 2% | -9% | -14 | 8
COc1cccc(CN(C)C(=O)Cc2c[nH]c3ccccc23)c1OC | 2% | 1% | -3% | 25 | -5
CCN1CCN(C(c2cccs2)C(C)NC(=O)C(=O)N2CCCCC2)CC1 (stereo unspecified) | 0% | -5% | 13% | -2 | -3
O=C(Cc1cccs1)Nc1nnc(-c2ccccc2)s1 | -6% | -24% | x | 93 | 19
COc1cccc(C2=Nn3c(nnc3-c3ccc(OC)c(OC)c3)SC2)c1 | x | x | x | 7 | 3
CC1(C)c2ccccc2-c2nc3ccccc3cc2C1O (stereo unspecified) | 3% | -16% | -8% | 16 | 18*
COc1ccc(NC(=O)c2cc3ccccn3n2)cc1 | u | -20% | -101% | 159 | 40*
CC(NS(=O)(=O)c1c(N)n(C)c(=O)n(C)c1=O)c1ccccc1 (stereo unspecified) | -13% | -10% | -8% | 57* | 29*
OCCCNc1c2ccccc2nc2ccccc12 | 3% | -45% | -5% | -5 | -6
SMILES | AmpC inh detg | AmpC no deterg | NS1 function inh | Shiga inhibitor | Cycloheximide cs
CC(NC(=O)c1cccnc1Sc1ccccc1)c1ccc(S(N)(=O)=O)cc1 (stereo unspecified) | -1% | 3% | 20% | -25 | -1
COc1ccc(NC(=O)CS(=O)CC(=O)Nc2ccc(NC(C)=O)cc2)cc1 (stereo unspecified) | -7% | -7% | 13% | -12 | 0
O=C(CC1SCCNC1=O)Nc1ccc(F)c(Cl)c1 (stereo unspecified) | -3% | -3% | 1% | 21 | 10
COc1ccc(CNC(=O)COC(=O)c2cc(-c3ccco3)nc3ccccc23)cc1 | -5% | 10µM* | 5% | -37 | 16
COc1cc2c(cc1OC)CN(c1ccc(C(F)(F)F)cn1)CC2 | -13% | 41% | -29% | 53* | 21*
O=C(Nc1ncccn1)c1ccc([N+](=O)[O-])o1 | 0% | 0% | x | 64* | 52*
Cc1ccc(C(=O)COC(=O)c2cccc(NC(=O)c3ccc([N+](=O)[O-])cc3[N+](=O)[O-])c2)cc1 | u | -44% | -2% | 136* | 36*
CCCCN(CCCC)S(=O)(=O)c1c(C)[nH]c(=O)[nH]c1=O | -2% | -22% | x | -10 | 8
Cc1ccc(NC(=O)c2cc(S(=O)(=O)N3CCCCCC3)ccc2F)cc1F | 6% | x | x | x | x
C/C(=C\C(=O)c1ccc(F)cc1)NCc1ccc2c(c1)OCO2 | u | -16% | -7% | 15 | 6
Nc1c(-c2ccccc2)cnn1-c1ccccc1 | 2% | -25% | -7% | 87* | 44*
Nc1nnc(SCCCC(=O)c2ccc(F)cc2)s1 | -21% | -18% | -5% | + | 33*
Cc1nc2ccc(NC(=O)c3ccc([N+](=O)[O-])cc3)cc2s1 | u | -16% | 0% | 10 | 14
C/C(=N\NC(=O)c1cccs1)C(C)(C)C | -6% | -29% | 5% | 57* | 71*
CC(=O)Nc1ccc(NS(=O)(=O)c2ccc(Cl)s2)cc1 | u | 102% | 7% | -3 | -3
CCNC(=O)NC(=O)COc1ccccc1C#N | -2% | -20% | -14% | 81* | 36*
CN(C(=O)CSc1nc2ccccc2o1)C1CCCCC1 | -14% | -13% | x | x | x
O=C(NC1CCSC1=O)C1CCCCC1 (stereo unspecified) | 2% | -5% | 0% | -4 | -2
C/C(=N\NC(=O)COc1cccc2ccccc12)c1cccs1 | 3% | -34% | -4% | -4 | -3
CCC(=O)Nc1ccc(C(=O)NNC(=O)C(c2ccccc2)c2ccccc2)cc1 | -1% | -19% | u | -2 | -6
COc1ccccc1NC(=O)c1sc2nc3c(cc2c1N)CCCCCC3 | -1% | x | x | x | x
CC(=O)c1ccc(NC(=O)C2CCCC2)cc1 | -20% | -6% | -7% | 1 | 9.4*
CCOc1ccc(NC(=O)CC(=O)Nc2ccc(OCC)cc2)cc1 | -12% | 5% | 0% | 67* | 12
O=C(Nc1ccc2c(c1)COC2=O)c1ccc(Cl)c(Cl)c1 | -2% | -33% | -17% | 71* | 34*
CSc1ncc(C(=O)Nc2ccccc2C(F)(F)F)c(-c2ccccc2)n1 | 23% | x | x | x | x
SMILES | AmpC inh detg | AmpC no deterg | NS1 function inh | Shiga inhibitor | Cycloheximide cs
COc1ccc(-n2c(=O)c3c(c4cc(OC)ccc4n3C)n(Cc3cccc(OC)c3)c2=O)cc1 | 6% | x | x | x | x
CC(=O)Nc1cccc(-c2cc(C)c3cc4c(cc3n2)OCO4)c1 | 3% | 72% | -11% | 109* | 37*
O=C(N/N=C/c1ccc(N2CCOCC2)cc1)c1cccs1 | u | -19%[11.4 µM] | x | 79* | 39*
Cc1cccc(N=C2NC(=O)/C(=C/c3cccn3C)S2)c1C | 4% | -25% | -50% | 14 | 3
O=C(NNC(=S)NC(=O)c1ccco1)c1ccc(NC(=O)c2ccccc2)cc1 | -5% | -26% | x | -9 | -8
CCOC(=O)c1ccc(NC(=O)CN(c2ccc(C)cc2)S(=O)(=O)c2ccc(OC)cc2)cc1 | 4% | x | x | x | x
O=C(Nc1cccc(NC(=O)c2ccccc2Cl)c1)c1ccc([N+](=O)[O-])o1 | -4% | -41% | -5% | 28 | 14

Screens: PubChem, National Center for Advancing Translational Sciences (NCATS)
